Out of some 50,000 compounds screened, about 350 (0.7%) were called active. This is one part of a sample in which actives are shown more often than they occur. A number with no mark means an inactive call. Rule as the data show it: active = inhibition above about 60%; inactive = the rest.

The target in the assay is Dual specificity protein phosphatase 3 (Homo sapiens) (UniProt P51452). The assay is described as follows: VHR1 phosphatase inhibitors, primary screen, biochemical, colorimetric, HTS (AID 1992). As to conditions: recombinant VHR phosphatase, colorimetric substrate read-out; at 20 µM; stronger effect = higher value.
Dual specificity protein phosphatase 3 (Homo sapiens), sequence (P51452 whole entry, looked up): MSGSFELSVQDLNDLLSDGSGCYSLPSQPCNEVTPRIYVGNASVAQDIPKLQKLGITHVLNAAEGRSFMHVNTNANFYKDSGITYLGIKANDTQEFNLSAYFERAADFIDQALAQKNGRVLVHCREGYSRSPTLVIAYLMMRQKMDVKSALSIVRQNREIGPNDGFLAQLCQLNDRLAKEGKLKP
For the compound `COc1ccccc1-n1c(=S)[nH]c2ccccc2c1=O`, the inhibition is 5.2%.

As for `Cc1cc(C)c2nc3s/c(=C\c4ccc(-c5ccccc5C(=O)O)o4)c(=O)n3c2c1`, the inhibition is 69.3% (active).

Take `Cc1ccc(/C=N/c2nc3ccc(Br)cc3s2)c(O)c1`: the inhibition is -5%.

On to `CCOC(=O)C1=C(O)/C(=C\c2cccc([N+](=O)[O-])c2)SC1=Nc1ccc(OC)cc1`, for which the inhibition was -20.7%.

For the compound `CC(C)(C)c1cc(N2C(=O)C(=O)/C(=C(\O)c3ccccc3)C2c2cccc([N+](=O)[O-])c2)no1` (stereo not drawn), the inhibition was 10.1%.

Consider `COc1cc(NC(=O)c2ccc(-c3ccc([N+](=O)[O-])cc3C)o2)ccc1NC(=O)c1ccco1`, for which the inhibition is -3.8%.

With `Cc1ccc2c(c1)C(c1ccccc1[N+](=O)[O-])CC(=O)N2` (stereo not drawn), the inhibition was -4.5%.

`O=C1S/C(=C/c2ccc(-c3ccc(Cl)cc3Cl)o2)C(=O)N1c1ccccc1`: the inhibition was -7.5%.

In the case of `C=CCN1C(=O)/C(=C\c2cccn2-c2cccc([N+](=O)[O-])c2)C(=O)NC1=S`, the inhibition is 85.9% (active).

In the case of `O=C(Nc1cccc(Br)c1)C(=O)NC1CCCC1`, the inhibition was -18.7%.

For the compound `COc1ccc(/C=C2/SC(=S)N(Cc3ccccc3)C2=O)cc1OC`, the inhibition was -6.8%.

On to `COC(=O)Cn1cc(/C=C2\C(=O)NC(=O)N(c3cc(C)cc(C)c3)C2=O)c2ccccc21`, for which the inhibition was -5.9%.

For the compound `CCCOC(=O)c1ccc(NC(=O)c2ccc(OCc3ccccc3)cc2)cc1`, the inhibition was 109% (active).

Turning to `COc1ccc(C2C(C(=O)/C=C/c3ccccc3)=C(O)C(=O)N2CCCCCC(=O)O)c(OC)c1` (stereo not drawn), the inhibition is 29.2%.

On to `COc1cc(C(=O)Nc2cccc3nsnc23)cc(OC)c1OC`, for which the inhibition is -4.9%.

As for `Cc1ccc(NC(=O)CC2Nc3cc(C)c(C)cc3NC2=O)cc1` (stereo not drawn), the inhibition was 33.7%.

Take `CN(C)CCOC(=O)CCN1C(=O)/C(=C/c2ccc(Cl)cc2Cl)SC1=S`: the inhibition was -1.5%.

As for `Cc1ncc(C[n+]2csc3ccccc32)c(N)n1`, the inhibition is 23.5%.

`O=[N+]([O-])c1nonc1NCn1nnc2ccccc21`: the inhibition is -8%.

`Cc1cc(C)c2cccc(NC(=S)NC(=O)c3cccc([N+](=O)[O-])c3)c2n1`: the inhibition is -0.4%.

With `COc1ccc(NC(=O)c2cccc(Cl)c2Cl)cc1OC`, the inhibition is 1.3%.

As to `O=C(NCc1ccccn1)Nc1ccc(Cl)cc1`, the inhibition is 25.4%.

In the case of `CC(C)c1ccc(NC(=O)CN(c2ccc(Oc3ccccc3)cc2)S(C)(=O)=O)cc1`, the inhibition was -26.4%.

Consider `CC(NC(=O)C1CC(=O)N(c2ccc(Br)cc2)C1)c1ccccc1` (stereo not drawn), for which the inhibition was 16.1%.

As for `CCn1c(=O)c(C(=O)Nc2ccccc2Br)c(O)c2ccccc21`, the inhibition was -20.9%.

With `COC(=O)c1ccc(/C=N/Nc2nncc(-c3ccccc3)n2)cc1`, the inhibition is -34%.

As to `COc1ccc(C=O)c2c(O)cccc12`, the inhibition is 2.1%.

`CCOC(=O)c1ccc(NC(=O)c2cc(OCC)cc(OCC)c2)cc1`: the inhibition is -14.7%.

In the case of `COc1ccc(Nc2ncnc3ccc(Br)cc23)cc1`, the inhibition is 0.8%.

For `O=C(/C=C\Nc1ccccn1)c1ccc2c(c1)OCO2`, the inhibition was -7.8%.

`O=S(=O)(O)c1nc2ccccc2n1-c1ccccc1`: the inhibition was 91.8% (active).

Take `Cc1ccc(S(=O)(=O)N(Cc2ccccc2)c2ccccc2C(=O)NC2CCCC2)cc1`: the inhibition was -20.6%.

As to `O=C(CCc1n[nH]c(=O)[nH]c1=O)N/N=C/c1ccc([N+](=O)[O-])cc1`, the inhibition is -17.4%.

Regarding `Cc1cc(C)cc(OCCCCNC(C)(C)C)c1`, the inhibition is -33.4%.

For the compound `CCOC(=O)C1=C(C)N=c2s/c(=C\c3cc(OC)c(O)c(OC)c3)c(=O)n2C1c1ccccc1` (stereo not drawn), the inhibition was 35.5%.

With `CCOC(=O)c1c(NC(=O)c2ccc(OC)c(OC)c2)sc(C(=O)Nc2ccc(C)cc2C)c1C`, the inhibition was -18.8%.

With `C=CCN1C(=O)/C(=C\c2cc(OC)c(O)c([N+](=O)[O-])c2)C(=O)NC1=S`, the inhibition is 3.8%.

Take `COc1ccc(CN=CC2=C(O)CC(c3ccccc3)CC2=O)cc1` (stereo not drawn): the inhibition was 15.4%.

As for `CC(=O)N(C1=C(Cl)C(=O)c2ccccc2C1=O)c1cccc(Br)c1`, the inhibition is 84.5% (active).

Turning to `CC1=NN(c2cccc(Cl)c2)C(=O)/C1=C\c1c(C)[nH]n(-c2ccccc2)c1=O`, the inhibition is -29.9%.

As to `CCOC(=O)c1ccc(NC(=O)/C(C#N)=C2\NC(C)(C)Cc3ccccc32)cc1`, the inhibition was -14%.

In the case of `Nc1nnc(CCC(=O)c2ccccc2)s1`, the inhibition is 78.1% (active).

With `COc1ccc(/C=N/NC(=O)C2CC2)c(OC)c1OC`, the inhibition was -32.4%.

Regarding `CC(=Nc1cc(Cl)ccc1O)c1c(-c2ccccc2)[nH]n(-c2nc3ccccc3s2)c1=O`, the inhibition is 2.5%.

As for `Cc1cc(C)c(NS(=O)(=O)c2ccc3ccccc3c2)c(C)c1`, the inhibition was -0.6%.

For the compound `Cc1ccc(S(=O)(=O)NCCNS(C)(=O)=O)cc1[N+](=O)[O-]`, the inhibition was -9.6%.

Turning to `COc1ccc(NC(=O)/C=C/c2cccc([N+](=O)[O-])c2)cc1`, the inhibition was -2.5%.

Take `CCN(CC)C(=O)CSc1nc(O)c(Cc2ccccc2)c(=O)n1-c1ccc(OC)cc1`: the inhibition was 26.5%.

With `COc1ccc(N2C(=O)c3cccc4c(NC(CO)(CO)CO)ccc(c34)C2=O)cc1`, the inhibition is -0.7%.

As to `Cc1ccc(C2=C/C(=C\c3cccnc3)C(=O)O2)cc1`, the inhibition is 14.8%.

For the compound `CC1=C(C(=O)Nc2ccc(C)cc2)C(c2ccc([N+](=O)[O-])cc2)NC(=O)N1` (stereo not drawn), the inhibition was -6.8%.

For the compound `COC(=O)C1=NNC2(C)C(=O)N(c3ccccc3OC)C(=O)C12` (stereo not drawn), the inhibition was 97% (active).

Consider `CCOc1ccc(-n2c(O)c(C=C3C=CC=N3)c(=O)[nH]c2=O)cc1`, for which the inhibition was 3%.

For the compound `COc1ccccc1OCCCCOc1c(C)cccc1C`, the inhibition is 27.1%.

Consider `COc1ccc(N/C(C)=C/C(=O)c2ccc(F)cc2)cc1`, for which the inhibition is -8.4%.

For `CC(C)(C)c1cc(Br)ccc1OCC(=O)Nc1ccccc1[N+](=O)[O-]`, the inhibition was -0.7%.

On to `Cc1[nH]n(-c2ccc(Cl)cc2)c(=O)c1/C=N/NC(=O)c1ccccc1[N+](=O)[O-]`, for which the inhibition was -37.1%.

For `Oc1ccc(Br)cc1/C=N/Nc1ccccn1`, the inhibition was -11%.

Take `O=C(NCCCn1ccnc1)c1cc2c(ccc3ccccc32)oc1=O`: the inhibition was -14.2%.

For `COC(=O)C(=C/C=C/N(C)C)C(=O)OC`, the inhibition was -1.7%.

As for `Cc1cc(Cl)ccc1NC1=CC(=O)CC(c2ccccc2)C1` (stereo not drawn), the inhibition is -7.1%.

As to `CCc1cccc(CC)c1NC(=O)c1ccccc1OC`, the inhibition is 2.4%.

Turning to `COc1cccc(C2/C(=C(\O)c3ccc(Cl)cc3)C(=O)C(=O)N2c2cccnc2)c1` (stereo not drawn), the inhibition is -0.3%.

In the case of `Cc1cc(C=C2C(=O)NC(=S)NC2=O)c(C)n1-c1ccc(F)cc1`, the inhibition was 0.6%.

`Cc1ccc(C)c(OCc2nnc(NC(=O)c3ccccc3)s2)c1`: the inhibition was 5.1%.

With `CCc1ccc(NC(=O)C(=O)NCCN2CCOCC2)cc1`, the inhibition was 12.8%.

On to `CCOC(=O)c1c(NC(=O)c2ccccc2C)sc(C(=O)Nc2ccccc2OC)c1C`, for which the inhibition is -2.4%.

As for `COc1ccc(N2C(=O)NC(=O)/C(=C/c3cccn3-c3ccc([N+](=O)[O-])cc3)C2=O)cc1`, the inhibition is -13.8%.

`CC1=C(C(=O)c2ccccc2)C(c2ccc([N+](=O)[O-])cc2)NC(=O)N1` (stereo not drawn): the inhibition is -1.5%.

In the case of `CCOC(=O)CCCN1C(=O)/C(=C/c2ccccc2)SC1=S`, the inhibition was -3.8%.

Turning to `O=C(Nc1cccc(O)c1)c1cccnc1`, the inhibition was -14.8%.

`Cc1ccc(NC(=O)CC2SC(N)=NC2=O)c([N+](=O)[O-])c1` (stereo not drawn): the inhibition is 24.8%.

On to `COc1ccc(N2C(=O)C3C(C2=O)C2C=CC3C23CC3)cc1` (stereo not drawn), for which the inhibition was -13%.

As to `CC(=O)Oc1ccc(/C=C2\C=C(c3ccc(Br)cc3)OC2=O)c(OC(C)=O)c1`, the inhibition was 5.9%.

Turning to `CCN(C=NC1=NN(c2ccccc2)CC1)CC`, the inhibition was 2.7%.

`O=C1NC(=O)C(=Cc2cccc(OCc3ccccc3)c2)C(=O)N1`: the inhibition is -24.8%.

As to `O=C1N/C(=N/N=C/c2ccc3c(c2)OCO3)SC1c1ccccc1` (stereo not drawn), the inhibition was -3.2%.

Regarding `CN(C)/C=C(/Cl)C=C1C(=O)c2ccccc2C1=O`, the inhibition was -2.3%.

Take `O=C1N=c2ccc(I)cc2=C1c1[nH]c(=S)[nH]c1O`: the inhibition is -37.4%.

With `O=C(NCc1ccccc1)c1ccc(CN2CCN(c3ccccc3)CC2)cc1`, the inhibition is 5.6%.

Regarding `Cc1nc2cc(S(N)(=O)=O)ccc2n1-c1ccccc1`, the inhibition was 0.2%.

As to `COc1cccc(N2C(=O)C=CC2=O)c1`, the inhibition is 49.6%.

Regarding `CCOC(=O)c1ccccc1N/C=C(\C#N)C(=O)NCc1ccccc1`, the inhibition is -12%.

On to `CC1(C)CC(NC(=O)c2ccccc2C(=O)O)CC(C)(C)N1`, for which the inhibition is -26.8%.

In the case of `COc1cc(/C=c2\sc3nc4c(C)cc(C)cc4n3c2=O)cc(Br)c1O`, the inhibition was -5.5%.

`O=C1N/C(=N\N=C\c2ccccc2O)SC1Cc1cccc(C(F)(F)F)c1` (stereo not drawn): the inhibition was -19.6%.

`C#CCn1cc(/C=C(/C#N)C(=O)Nc2ccc(Cl)cc2)c2ccccc21`: the inhibition was -3.6%.

`C/C(=N/NC(=O)c1ccccc1C)c1ccc(NC(=O)C(F)(F)F)cc1`: the inhibition is -15.5%.

As to `O=C(c1nn2c(c1Cl)NC(c1ccc(F)cc1)CC2C(F)(F)F)N1CCN(Cc2ccccc2)CC1` (stereo not drawn), the inhibition was -2.9%.

In the case of `Cc1ccc(S(=O)(=O)c2ccc(Oc3ccc(Cl)cc3)cc2)cc1`, the inhibition is -26.6%.

Consider `Cc1ccc(N2C(=O)/C(=C/N3CCOCC3)c3ccccc3C2=O)cc1`, for which the inhibition is 13.6%.

With `Cc1c(C#N)sc2nc(-c3ccccc3)nc(/N=C/N(C)C)c12`, the inhibition is -22.8%.

Turning to `Cc1cc(Br)cc(/C=N/NC(=O)c2cncc(Br)c2)c1O`, the inhibition is -16.6%.
